Laboratory results published in PubChem BioAssay (EPA / NIEHS).
Records with an inconclusive call do not appear. Calls of active or inactive are those of the source. The calls were made as follows, unless noted: active = hit-call score of the fitted dose curve at least 0.9, where 1 is the maximum; inconclusive = response in the unintended direction; inactive = score below 0.9.

Tests used:
[1] = target: Estrogen receptor beta (Homo sapiens) (UniProt Q92731); assay: OT_ER_ERbERb_1440: Odyssey Thera (OT) 24-hour HEK293T Protein-Complementation Assay for Estrogen Receptor-beta/-beta Homodimer (AID 2283380);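 also: fluorescence gain from ER beta LBD homodimer complementation read by laser scanning cytometry; scored as signal increase over DMSO baseline for both agonists and antagonists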
Sequence of Estrogen receptor beta (Homo sapiens) (Q92731 whole entry, looked up, the tested form may be a part): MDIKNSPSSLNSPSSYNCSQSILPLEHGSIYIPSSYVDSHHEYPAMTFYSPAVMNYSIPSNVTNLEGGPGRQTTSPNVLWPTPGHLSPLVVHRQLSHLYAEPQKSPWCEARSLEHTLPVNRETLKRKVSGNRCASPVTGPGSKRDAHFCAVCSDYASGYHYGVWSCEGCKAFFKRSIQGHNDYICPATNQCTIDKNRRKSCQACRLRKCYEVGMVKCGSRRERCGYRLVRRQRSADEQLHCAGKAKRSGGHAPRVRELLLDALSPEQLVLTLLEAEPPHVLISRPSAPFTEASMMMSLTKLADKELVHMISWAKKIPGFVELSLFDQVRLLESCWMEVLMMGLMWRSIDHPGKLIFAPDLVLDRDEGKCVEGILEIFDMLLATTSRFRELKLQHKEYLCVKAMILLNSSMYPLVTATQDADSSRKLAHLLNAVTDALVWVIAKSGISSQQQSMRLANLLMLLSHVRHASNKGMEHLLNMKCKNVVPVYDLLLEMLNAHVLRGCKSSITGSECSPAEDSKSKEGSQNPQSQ
In short: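 Fluorescence increase, nuclear for agonists or whole-cell for antagonists, relative to DMSO vehicle, quantified by laser scanning cytometer after fixation and Draq5 staining. Readout from 24 h treatment of HEK293T cells carrying complementation-paired ER beta LBD (aa 310-547).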

[2] = target: Retinoic acid receptor RXR-alpha (Homo sapiens) (UniProt P19793); assay: OT_NURR1_NURR1RXRa_0480: Odyssey Thera (OT) 8-hour HEK293T Protein Complementation Assay for Nurr1/retinoid X receptor (RXR) (AID 2283385)
Sequence of Retinoic acid receptor RXR-alpha (Homo sapiens) (P19793 whole entry, looked up, the tested form may be a part): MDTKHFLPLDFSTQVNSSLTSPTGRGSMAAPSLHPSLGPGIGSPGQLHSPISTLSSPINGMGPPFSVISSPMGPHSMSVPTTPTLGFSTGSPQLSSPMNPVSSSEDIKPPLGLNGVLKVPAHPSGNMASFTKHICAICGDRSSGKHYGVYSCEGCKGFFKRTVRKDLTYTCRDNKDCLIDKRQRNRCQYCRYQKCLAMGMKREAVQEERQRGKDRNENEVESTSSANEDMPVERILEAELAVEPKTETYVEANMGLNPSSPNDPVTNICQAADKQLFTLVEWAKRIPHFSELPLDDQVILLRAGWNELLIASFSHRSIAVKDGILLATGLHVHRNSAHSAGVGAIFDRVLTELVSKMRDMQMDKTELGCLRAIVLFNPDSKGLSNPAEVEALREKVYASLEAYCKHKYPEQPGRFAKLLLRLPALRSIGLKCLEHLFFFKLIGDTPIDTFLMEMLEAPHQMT
In short: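 Read-out: fluorescence from protein-fragment complementation between Nurr1 and RXRα in human HEK293T cells, 8 h after dosing. DMSO served as negative control; increased signal counted as activity.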

[3] = target: Retinoic acid receptor RXR-alpha (Homo sapiens) (UniProt P19793); assay: OT_NURR1_NURR1RXRa_1440: Odyssey Thera (OT) 24-hour HEK293T Protein Complementation Assay for Nurr1/retinoid X receptor (RXR) (AID 2283386)
In short: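 Fluorescence PCA read-out; HEK293T; 24 h post-dose; bait/prey fused to reporter fragments; gain-of-signal fit vs DMSO negative control.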

[4] = target: Peroxisome proliferator-activated receptor gamma (Homo sapiens) (UniProt P37231); assay: OT_PPARg_PPARgSRC1_0480: Odyssey Thera (OT) 8-hour Protein-Complementation Assay for Peroxisome Proliferator-activated Receptor Gamma / SRC-1 Co-activator (AID 2283387);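 also: nuclear to cytoplasmic split Venus YFP fluorescence ratio reporting PPARg SRC-1 interaction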
Sequence of Peroxisome proliferator-activated receptor gamma (Homo sapiens) (P37231 whole entry, looked up, the tested form may be a part): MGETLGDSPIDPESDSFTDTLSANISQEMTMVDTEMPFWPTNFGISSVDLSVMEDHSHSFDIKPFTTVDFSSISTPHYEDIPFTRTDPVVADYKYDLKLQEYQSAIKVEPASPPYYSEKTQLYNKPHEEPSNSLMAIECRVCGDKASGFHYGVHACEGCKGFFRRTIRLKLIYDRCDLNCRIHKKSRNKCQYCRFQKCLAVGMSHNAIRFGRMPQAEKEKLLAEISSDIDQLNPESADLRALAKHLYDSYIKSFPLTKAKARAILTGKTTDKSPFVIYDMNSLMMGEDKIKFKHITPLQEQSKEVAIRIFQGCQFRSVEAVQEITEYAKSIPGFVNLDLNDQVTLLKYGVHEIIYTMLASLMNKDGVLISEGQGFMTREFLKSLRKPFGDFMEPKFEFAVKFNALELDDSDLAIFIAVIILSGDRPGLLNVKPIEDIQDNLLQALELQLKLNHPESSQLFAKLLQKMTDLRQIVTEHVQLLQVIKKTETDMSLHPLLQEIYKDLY
In short: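 HEK293T transiently transfected with PPARg and SRC-1 fused to Venus YFP fragments, compounds 8 h at 37C. Fixed, Draq5-stained cells imaged; nuclear/cytoplasmic 488 nm fluorescence ratio over at least 350 cells per image; gain fitted versus DMSO.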

[5] = target: Peroxisome proliferator-activated receptor gamma (Homo sapiens) (UniProt P37231); assay: OT_PPARg_PPARgSRC1_1440: Odyssey Thera (OT) 24-hour Protein-Complementation Assay for Peroxisome Proliferator-activated Receptor Gamma/ SRC-1 Co-activator (AID 2283388)
In short: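 Readout is the 488 nm N/C fluorescence ratio from fixed, Draq5-stained HEK293T cells after 24 h compound exposure. Cells carried transiently transfected PPARg and SRC-1 fused to Venus fragments, transfected 48 h before treatment.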

[6] = target: Estrogen receptor (Homo sapiens) (UniProt P03372); assay: OT_ERa_GFPERaERE_0480: Odyssey Thera (OT) 8-hour HeLa Transcription Induction Assay for Estrogen Receptor (AID 2283381; active = hit-call score of the fitted dose curve at least 0.9, where 1 is the maximum; inactive = score below 0.9)
Sequence of Estrogen receptor (Homo sapiens) (P03372 whole entry, looked up): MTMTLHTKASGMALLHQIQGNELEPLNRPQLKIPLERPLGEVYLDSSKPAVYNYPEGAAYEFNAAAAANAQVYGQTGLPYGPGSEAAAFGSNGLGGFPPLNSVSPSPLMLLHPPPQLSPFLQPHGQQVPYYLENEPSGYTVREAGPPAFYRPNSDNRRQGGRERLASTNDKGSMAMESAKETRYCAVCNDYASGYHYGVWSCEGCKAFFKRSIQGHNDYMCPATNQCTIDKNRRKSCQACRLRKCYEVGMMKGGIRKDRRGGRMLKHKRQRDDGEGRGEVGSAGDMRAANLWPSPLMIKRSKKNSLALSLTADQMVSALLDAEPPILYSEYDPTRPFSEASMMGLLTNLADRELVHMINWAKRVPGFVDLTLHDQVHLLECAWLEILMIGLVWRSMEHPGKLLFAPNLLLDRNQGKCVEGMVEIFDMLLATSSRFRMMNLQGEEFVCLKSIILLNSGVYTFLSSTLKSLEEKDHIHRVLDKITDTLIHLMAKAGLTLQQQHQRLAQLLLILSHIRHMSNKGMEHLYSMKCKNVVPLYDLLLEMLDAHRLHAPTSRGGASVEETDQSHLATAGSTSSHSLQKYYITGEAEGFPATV
In short: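 GFP-ERE reporter, HeLa, 8 h exposure. Readout: fluorescence microscopy, high-content image analysis. Fit direction positive vs DMSO negative control.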

[7] = target: Estrogen receptor (Homo sapiens) (UniProt P03372); assay: OT_ERa_GFPERaERE_0120: Odyssey Thera (OT) 2-hour HeLa Transcription Induction Assay for Estrogen Receptor (AID 2283382)
In short: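 Fluorescence microscopy read-out: inducible fluorescent protein reporter in HeLa cells, imaged 2 h post-dose. Signal increase over DMSO negative control fitted as single primary endpoint via high content image analysis.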

[8] = target: Bile acid receptor (Homo sapiens) (UniProt Q96RI1); assay: OT_FXR_FXRSRC1_1440: Odyssey Thera (OT) 24-hour HEK293T Protein-Complementation Assay for Farnesoid X receptor/SRC-1 Co-activator (AID 2283384)
Sequence of Bile acid receptor (Homo sapiens) (Q96RI1 whole entry, looked up, the tested form may be a part): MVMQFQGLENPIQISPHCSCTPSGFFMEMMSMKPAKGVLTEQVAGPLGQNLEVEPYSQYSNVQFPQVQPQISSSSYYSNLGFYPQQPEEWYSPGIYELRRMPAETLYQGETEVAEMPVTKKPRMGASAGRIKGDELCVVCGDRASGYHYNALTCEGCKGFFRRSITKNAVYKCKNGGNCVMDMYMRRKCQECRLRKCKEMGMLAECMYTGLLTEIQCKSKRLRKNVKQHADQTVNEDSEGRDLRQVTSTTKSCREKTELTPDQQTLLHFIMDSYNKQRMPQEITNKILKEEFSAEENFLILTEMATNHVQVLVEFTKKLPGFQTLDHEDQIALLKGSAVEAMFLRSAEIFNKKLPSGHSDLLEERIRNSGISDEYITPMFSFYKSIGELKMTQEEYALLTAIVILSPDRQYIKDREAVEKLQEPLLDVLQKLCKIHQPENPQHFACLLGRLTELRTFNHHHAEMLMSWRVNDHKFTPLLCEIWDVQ
In short: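 Fluorescence readout, 24 h post-dose, HEK293T; FXR and SRC-1 fused to complementary reporter fragments, association reconstitutes signal. Positive-direction fit vs DMSO baseline.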

[9] = CEETOX_H295R_11DCORT: CeeTox H295R High-throughput Steroidogenesis Assay for 11-Deoxycortisol (11DCORT) (AID 2283432; active = hit-call score of the fitted dose curve at least 0.9, where 1 is the maximum; inactive = score below 0.9); conditions: actives raise or lower the signal
In short: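 H295R cells prestimulated 48 h with 10 uM forskolin, then exposed 48 h to chemical in 0.1% DMSO. 11-Deoxycortisol in medium quantified by HPLC-MS/MS after MTBE extraction; bidirectional fit versus DMSO. MTT viability read in same wells.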

[10] = CEETOX_H295R_OHPREG: CeeTox H295R High-throughput Steroidogenesis Assay for OH-Pregnenolone (OHPREG) (AID 2283434; active = hit-call score of the fitted dose curve at least 0.9, where 1 is the maximum; inactive = score below 0.9); conditions: actives raise or lower the signal
In short: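 Secreted 17alpha-hydroxypregnenolone measured by HPLC-MS/MS after liquid-liquid extraction. Human adrenal H295R cells received 48 h forskolin (10 uM) stimulation before 48 h chemical exposure at 0.1% final DMSO; MTT viability in same wells; bidirectional fit against DMSO.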

[11] = CEETOX_H295R_OHPROG: CeeTox H295R High-throughput Steroidogenesis Assay for OH-Progesterone (OHPROG) (AID 2283435; active = hit-call score of the fitted dose curve at least 0.9, where 1 is the maximum; inactive = score below 0.9;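 as to AC50: 17alpha-hydroxyprogesterone secreted into medium measured by HPLC-MS/MS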); conditions: actives raise or lower the signal
In short: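 HPLC-MS/MS quantification of 17alpha-hydroxyprogesterone secreted by H295R cells after 48 h chemical exposure, following 48 h 10 uM forskolin prestimulation. Gain or loss of signal fitted relative to DMSO. Viability checked by MTT in the same wells.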

[12] = CEETOX_H295R_CORTISOL: CeeTox H295R High-throughput Steroidogenesis Assay for Cortisol (AID 2283438; active = hit-call score of the fitted dose curve at least 0.9, where 1 is the maximum; inactive = score below 0.9;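 also: cortisol secreted into medium quantified by LC-MS/MS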); conditions: actives raise or lower the signal
In short: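 Read-out: cortisol in culture medium by reverse-phase C18 HPLC with ESI-positive tandem MS, after MTBE liquid-liquid extraction. Cells: human adrenal H295R, forskolin-primed (10 uM, 48 h) before 48 h chemical exposure in 0.1% DMSO.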

[13] = CEETOX_H295R_DOC: CeeTox H295R High-throughput Steroidogenesis Assay for DOC (AID 2283439; active = hit-call score of the fitted dose curve at least 0.9, where 1 is the maximum; inactive = score below 0.9); conditions: actives raise or lower the signal
In short: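 Human adrenocortical H295R cells, passages up to 10, received 10 uM forskolin for 48 h before chemical addition. After another 48 h exposure in 0.1% DMSO, secreted DOC was measured by LC-MS/MS, with gain or loss fitted against DMSO controls.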

[14] = CEETOX_H295R_ESTRADIOL: CeeTox H295R High-throughput Steroidogenesis Assay for Estradiol (AID 2283440; active = hit-call score of the fitted dose curve at least 0.9, where 1 is the maximum; inactive = score below 0.9;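 also: estradiol secreted into medium quantified by LC-MS/MS after dansyl derivatisation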); conditions: actives raise or lower the signal
In short: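 Estradiol in spent medium measured by LC-MS/MS after dansyl chloride derivatisation. Forskolin-primed (10 uM, 48 h) human adrenal H295R cells received test chemical 48 h at 0.1% DMSO; concentrations lowered until MTT viability >/=70%.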

[15] = CEETOX_H295R_ESTRONE: CeeTox H295R High-throughput Steroidogenesis Assay for Estrone (AID 2283441; active = hit-call score of the fitted dose curve at least 0.9, where 1 is the maximum; inactive = score below 0.9;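 also: estrone secreted into medium measured by LC-MS/MS after dansyl derivatization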); conditions: actives raise or lower the signal
In short: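 Forskolin-stimulated H295R cells are treated 48 h with chemical, and estrone in the medium is measured by LC-MS/MS. Activity is fitted in both directions relative to DMSO controls, with chemicals diluted until MTT viability reaches at least 70%.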

[16] = read-out: Tumor necrosis factor receptor superfamily member 6 (Homo sapiens) (UniProt P25445); assay: LTEA_HepaRG_FAS: Life Technologies and Expression Analysis (LTEA) Assay for Fas cell surface death receptor (FAS) using HepaRG (AID 2283447; active = hit-call score of the fitted dose curve at least 0.9, where 1 is the maximum; inactive = score below 0.9); conditions: mRNA level, 48 h; actives raise or lower the signal
In short: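 FAS transcript level was measured by TaqMan qRT-PCR against three housekeeping genes after 48 h chemical exposure. Cells were HepaRG, 0.5% DMSO vehicle, with a top concentration of 100 uM and half-log dilutions over eight points, in duplicate.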

[17] = read-out: Fatty acid synthase (Homo sapiens) (UniProt P49327); assay: LTEA_HepaRG_FASN: Life Technologies and Expression Analysis (LTEA) Assay for Fatty Acid Synthase (FASN) using HepaRG (AID 2283448; active = hit-call score of the fitted dose curve at least 0.9, where 1 is the maximum; inactive = score below 0.9); conditions: mRNA level, 48 h; actives raise or lower the signal
In short: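 HepaRG, 48 h exposure, 8-pt half-log series top 100 uM, 0.5% DMSO vehicle, duplicates. Readout: FASN transcript by Fluidigm qRT-PCR; housekeeping-normalized; bidirectional curve fit vs DMSO baseline.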

Sequence of Fatty acid synthase (Homo sapiens) (P49327 whole entry, looked up): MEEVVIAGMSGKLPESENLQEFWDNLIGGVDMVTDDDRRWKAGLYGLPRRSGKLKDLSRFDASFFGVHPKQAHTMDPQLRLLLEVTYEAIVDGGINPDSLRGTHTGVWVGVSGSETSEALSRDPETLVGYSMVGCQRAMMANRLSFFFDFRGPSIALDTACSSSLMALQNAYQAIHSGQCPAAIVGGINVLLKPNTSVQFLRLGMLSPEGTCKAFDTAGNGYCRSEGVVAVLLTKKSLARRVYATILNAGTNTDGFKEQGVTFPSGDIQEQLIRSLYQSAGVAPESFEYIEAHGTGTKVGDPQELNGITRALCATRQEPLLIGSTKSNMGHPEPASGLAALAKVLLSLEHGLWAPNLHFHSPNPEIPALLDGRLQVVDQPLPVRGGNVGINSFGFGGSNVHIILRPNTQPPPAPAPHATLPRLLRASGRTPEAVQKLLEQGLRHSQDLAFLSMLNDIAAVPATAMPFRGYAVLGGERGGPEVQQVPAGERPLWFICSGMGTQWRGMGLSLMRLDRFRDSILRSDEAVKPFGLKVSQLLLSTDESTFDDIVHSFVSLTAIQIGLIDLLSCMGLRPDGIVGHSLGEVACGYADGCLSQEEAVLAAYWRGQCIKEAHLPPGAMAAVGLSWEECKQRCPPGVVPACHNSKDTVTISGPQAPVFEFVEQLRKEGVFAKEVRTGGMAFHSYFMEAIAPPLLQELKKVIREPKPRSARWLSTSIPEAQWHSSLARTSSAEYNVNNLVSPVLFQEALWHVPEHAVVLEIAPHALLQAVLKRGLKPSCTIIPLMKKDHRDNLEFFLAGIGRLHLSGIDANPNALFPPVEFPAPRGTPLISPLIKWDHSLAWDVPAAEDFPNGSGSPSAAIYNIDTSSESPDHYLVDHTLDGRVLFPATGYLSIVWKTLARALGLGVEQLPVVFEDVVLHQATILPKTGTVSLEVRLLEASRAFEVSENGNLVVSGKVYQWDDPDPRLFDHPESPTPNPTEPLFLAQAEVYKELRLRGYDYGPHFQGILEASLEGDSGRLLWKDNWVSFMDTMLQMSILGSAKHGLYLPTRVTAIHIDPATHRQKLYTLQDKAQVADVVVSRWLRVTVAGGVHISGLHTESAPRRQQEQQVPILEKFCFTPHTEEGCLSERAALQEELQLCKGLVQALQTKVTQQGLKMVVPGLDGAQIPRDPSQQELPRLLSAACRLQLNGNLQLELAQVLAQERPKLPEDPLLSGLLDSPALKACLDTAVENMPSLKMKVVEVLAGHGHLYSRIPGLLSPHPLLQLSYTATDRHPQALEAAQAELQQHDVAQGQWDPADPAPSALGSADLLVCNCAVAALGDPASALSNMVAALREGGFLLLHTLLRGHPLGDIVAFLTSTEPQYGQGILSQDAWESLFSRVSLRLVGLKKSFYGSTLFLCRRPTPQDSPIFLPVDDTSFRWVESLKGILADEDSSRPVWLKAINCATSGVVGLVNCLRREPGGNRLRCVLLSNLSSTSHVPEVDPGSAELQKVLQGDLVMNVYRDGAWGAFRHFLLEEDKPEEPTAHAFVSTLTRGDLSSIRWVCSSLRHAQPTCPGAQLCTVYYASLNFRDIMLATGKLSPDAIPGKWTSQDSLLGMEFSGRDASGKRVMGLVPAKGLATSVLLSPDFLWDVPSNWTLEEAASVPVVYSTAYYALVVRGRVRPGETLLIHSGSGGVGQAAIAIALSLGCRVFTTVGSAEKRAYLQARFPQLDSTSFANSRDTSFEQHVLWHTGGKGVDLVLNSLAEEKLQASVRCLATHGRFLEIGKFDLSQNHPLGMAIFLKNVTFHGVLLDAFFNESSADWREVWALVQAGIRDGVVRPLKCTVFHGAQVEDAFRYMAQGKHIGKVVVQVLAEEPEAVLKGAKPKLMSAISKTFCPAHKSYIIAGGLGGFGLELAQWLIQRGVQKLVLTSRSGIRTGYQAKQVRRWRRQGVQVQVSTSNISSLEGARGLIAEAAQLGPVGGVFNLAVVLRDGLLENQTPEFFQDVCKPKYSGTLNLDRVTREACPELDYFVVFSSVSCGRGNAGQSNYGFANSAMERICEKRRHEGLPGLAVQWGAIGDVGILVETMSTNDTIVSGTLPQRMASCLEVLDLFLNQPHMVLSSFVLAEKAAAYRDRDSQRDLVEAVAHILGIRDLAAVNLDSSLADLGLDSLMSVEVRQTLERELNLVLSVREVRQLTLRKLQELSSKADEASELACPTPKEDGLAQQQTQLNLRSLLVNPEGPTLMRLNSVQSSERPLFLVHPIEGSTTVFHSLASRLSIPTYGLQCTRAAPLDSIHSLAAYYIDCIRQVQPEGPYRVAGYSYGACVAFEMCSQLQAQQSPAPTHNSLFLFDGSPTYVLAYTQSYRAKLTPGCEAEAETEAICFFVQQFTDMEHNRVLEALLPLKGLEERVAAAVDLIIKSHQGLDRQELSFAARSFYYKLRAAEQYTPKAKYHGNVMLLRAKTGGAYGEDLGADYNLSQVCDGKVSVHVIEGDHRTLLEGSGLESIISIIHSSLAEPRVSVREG

CC(C)CCCCCCCOC(=O)c1ccc(C(=O)OCCCCCCCC(C)C)c(C(=O)OCCCCCCCC(C)C)c1
outcome [1]: inactive
outcome [2]: inactive
outcome [3]: inactive
outcome [4]: inactive
outcome [5]: inactive

CCN(CC)c1ccc2c(-c3ccccc3C(=O)O)c3ccc(=[N+](CC)CC)cc-3oc2c1
outcome [6]: inactive
outcome [7]: inactive
AC50 [8]: 38.9 µM (active)
AC50 [2]: 12.7 µM (active)
AC50 [3]: 16.1 µM (active)
AC50 [4]: 12.2 µM (active)
AC50 [5]: 12 µM (active)

CC(C)c1cccc(O)c1
outcome [6]: inactive
outcome [7]: inactive
outcome [3]: inactive
outcome [4]: inactive
outcome [5]: inactive
outcome [9]: inactive
outcome [10]: inactive
AC50 [11]: 39 µM (active)
outcome [12]: inactive
outcome [13]: inactive
outcome [14]: inactive
outcome [15]: inactive

CCCCCCCCCCCCN
AC50 [2]: 11 µM (active)
AC50 [3]: 10.6 µM (active)
outcome [4]: inactive
outcome [5]: inactive

O=C1C(c2[nH]c3ccc(S(=O)(=O)O)cc3c2O)=Nc2ccc(S(=O)(=O)O)cc21
outcome [3]: inactive
outcome [4]: inactive
outcome [5]: inactive

CCCCCCCCCCN
outcome [1]: inactive
AC50 [3]: 78.2 µM (active)

C=CC[N+](C)(C)CC=C
outcome [1]: inactive
outcome [3]: inactive
outcome [4]: inactive
outcome [5]: inactive

Cc1ccc(O)c(C(C)(C)C)c1
AC50 [2]: 50 µM (active)
outcome [3]: inactive
outcome [4]: inactive
outcome [5]: inactive

CC(=O)OCCC(C)CC(C)(C)C (centres undefined)
outcome [6]: inactive
outcome [7]: inactive
outcome [8]: inactive
outcome [3]: inactive
outcome [4]: inactive
outcome [5]: inactive

c1ccc(CCCc2ccccn2)cc1
outcome [6]: inactive
outcome [7]: inactive
outcome [8]: inactive
outcome [2]: inactive
outcome [4]: inactive
outcome [5]: inactive
outcome [10]: inactive
outcome [11]: inactive
outcome [14]: inactive
outcome [15]: inactive

CN(C)CCCN
outcome [6]: inactive
outcome [7]: inactive
outcome [8]: inactive
outcome [3]: inactive
outcome [4]: inactive
outcome [5]: inactive

Cc1ccc(S)cc1
outcome [6]: inactive
outcome [7]: inactive
AC50 [3]: 79.8 µM (active)
outcome [4]: inactive
outcome [5]: inactive

CC(C)=CCCC(C)=CCCC(C)=CCO
outcome [2]: inactive
outcome [4]: inactive
outcome [5]: inactive
AC50 [10]: 28.1 µM (active)
AC50 [11]: 31.5 µM (active)

OC1OC[C@@H](O)[C@H](O)[C@H]1O (some centres undefined)
outcome [2]: inactive
outcome [3]: inactive
outcome [4]: inactive
outcome [5]: inactive

O=C(O)c1ccc([N+](=O)[O-])cc1
outcome [8]: inactive
outcome [2]: inactive
outcome [9]: inactive
outcome [10]: inactive
outcome [11]: inactive
outcome [12]: inactive
outcome [13]: inactive
outcome [16]: inactive
outcome [17]: inactive

CC(C)=CCC[C@](C)(O)[C@@H]1CC=C(C)CC1
outcome [1]: inactive
outcome [3]: inactive
outcome [4]: inactive
outcome [5]: inactive

O=C1NC(=O)c2ccccc21
outcome [8]: inactive
outcome [3]: inactive
outcome [4]: inactive
outcome [5]: inactive
